Sampled rows, rich in hits. Any-hit rate of the full collection: about 3.2%.
TROY NFkB inh – inhibitors of TROY-driven NF-kB signaling, primary screen, Q293 LMP1-TROYcd cells, NF-kB luciferase, uHTS; 360,000 compounds, 0.98% hits; Q293 LMP1-TROYcd NF-kB luciferase reporter, 4 h; inhibition, % at 10 µM;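 active = compounds whose plate-normalised and pattern-corrected inhibition of the luciferase reporter signal at the single screening dose is 50% or more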
EBV LMP1 NFkB – EBV LMP1-driven NF-kappaB luciferase reporter inhibitors, primary screen, cell-based, luminescence, single point; LMP1-induced NF-kappaB luciferase reporter cells; inhibition, % at 12.5 µM; 350,000 compounds, 0.69% hits; AID 504558, 2011; in the data active = inhibition above about 41%;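 also: 0% = neutral control wells and 100% = reference inhibitor control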
EWS-Fli block – EWS/Fli-driven NR0B1 reporter inhibitors, primary screen, A673 cells, NR0B1 luciferase, luminescence, MLPCN library; viability-normalised; inhibition, % at 12.6 µM; 350,000 compounds, 0.67% hits; AID 651661, 2012;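 active = mean inhibition of at least 50% after viability correction, with every replicate also passing that limit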;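 also: firefly luciferase signal divided by Alamar Blue viability fluorescence both relative to DMSO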
LGR2 inh – inhibitors of bursicon-induced LGR2 CRE-luciferase signal, primary screen, cell-based, HEK293, CRE-luciferase reporter, bursicon stimulation; inhibition, % at 9.99 µM; AID 720647, 2013; bursicon-stimulated, 4 h; Drosophila bursicon receptor LGR2 (rickets); 380,000 compounds, 0.35% hits;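 active = drop in luminescence signal, shown as inhibition above about 50% in the replicate tests, limit read from the data, passing the limit was not always enough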;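 also: agonist challenge used bursicon conditioned medium at about half maximal strength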
TWEAK-Fn14 inh – inhibitors of TWEAK-Fn14 signaling, primary screen, luciferase reporter cells, uHTS | 360,000 compounds, 2% hits | AID 1159606, 2016 | inhibition, % at 10 µM | TWEAK-stimulated Fn14 reporter cells, luciferase luminescence, 8 h; in the data active = inhibition above about 50%
PAX8 inh HTS – inhibitors of PAX8-driven TPO luciferase reporter, primary screen, RMG-I cells, single concentration | SteadyGlo, 24 h | inhibition, % at 12.6 µM | 360,000 compounds, 1.2% hits;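 active = mean replicate inhibition at least 60% with every replicate also reaching 60%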;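 also: luciferase light reporting Pax8 driven TPO promoter activity; plate controls were median of neutral control wells for no effect and mitoxantrone controls for full effect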
* marks the source's active call; other numbers are inactive results; ? = inconclusive; / = no result shown.

SMILES	TROY NFkB inh	EBV LMP1 NFkB	EWS-Fli block	LGR2 inh	TWEAK-Fn14 inh	PAX8 inh HTS
C[C@@H]1CN([C@@H](C)CO)S(=O)(=O)c2ccc(-c3ccc(F)cc3)cc2O[C@H]1CN(C)C	/	/	13.4	-13.5	/	/
CCOC(=O)N(C)C[C@@H]1OCc2ccccc2-c2c(n(C)c3ccccc23)C(=O)N([C@H](C)CO)C[C@@H]1C	/	/	1.9	1.9	/	/
CCOC(=O)c1sc(NC(=O)CSc2n[nH]c(-c3ccccc3)n2)c(C#N)c1C	65.4*	-2.7	/	/	-8.3	/
CCOc1ccc(C2C(C#N)=C(N)N3C(=C2C#N)Sc2ccccc23)cc1 (stereo not given)	16.9	-55.1	/	/	6.3	/
COc1cccc(/C=N/Nc2ncnc3scc(-c4ccccc4)c23)c1O	43.6	80.6*	/	22.8	63.5*	76.2*
CC[n+]1c(/C=C/N(C)c2ccccc2)n(-c2ccccc2)c2ccc(-c3nc4ccccc4s3)cc21	63.8*	50.6*	/	/	106.7*	/
C[C@@H]1CCCCO[C@H](CN(C)CC2CC2)[C@@H](C)CN([C@H](C)CO)C(=O)c2cc(NC(=O)Nc3cccc4ccccc34)ccc2O1	/	/	-2.3	-14.5	/	-3.7
Cc1cccc(C(=O)N[C@H](C(=O)Nc2ncc(C)s2)C(C)C)c1	-0.5	-55.3	37.2	25.7	23.7	70.4*
O=C1c2ccccc2NC(c2ccc3c(c2)OCCO3)N1c1ccc2c(c1)OCCO2 (stereo not given)	59.3*	20.8	/	/	59.2*	/
CCc1ccccc1N(CC(=O)NCc1ccco1)C(=O)c1snc(C(N)=O)c1N	23.4	54.7*	/	/	9.3	/
CC(NS(=O)(=O)c1ccc(Br)cc1)C(=O)NCCc1ccccc1 (stereo not given)	56.8*	-3.1	/	5.1	-2.2	0.5
COc1ccccc1NS(=O)(=O)c1cccc(NC(=O)Nc2cccc(Cl)c2)c1	51.0*	8.0	/	27.5	81.2*	30.6
CO[C@H]1CN(C)C(=O)c2cc(NC(=O)c3nc4ccccc4s3)ccc2OC[C@H](C)N(Cc2cccnc2)C[C@H]1C	/	/	35.9	17.6	/	88.5*
Cn1c(Cl)cnc1C1CC(=O)c2cc(Cl)ccc2O1 (stereo not given)	13.3	18.5	/	/	-15.6	72.3*
Cn1c(=O)c(C(=O)c2ccccc2)c(O)c2ccccc21	10.7	/	-1.9	-1.9	16.9	-11.9
COc1ccc(S(=O)(=O)Nc2ccc3c(c2)CC(=O)N([C@H](C)CO)C[C@@H](C)[C@@H](CN(C)C(=O)Nc2ccc(F)cc2)O3)cc1	/	/	7.1	-16.9	/	-17.1
CC(C)(C)c1nc(NC(=O)Nc2ccccc2)sc1Br	22.6	-22.7	-63.3	2.0	61.1*	-4.1
C/C=C/c1ccc([C@H]2[C@@H](CO)N3CCCCN(S(=O)(=O)c4ccc(F)cc4)C[C@H]23)cc1	/	/	9.8	11.4	/	-4.9
C[C@@H]1CCCCO[C@@H](CN(C)Cc2ccc(C(F)(F)F)cc2)[C@H](C)CN([C@@H](C)CO)C(=O)c2cc(NC(=O)Nc3ccccc3)ccc2O1	/	/	3.2	3.4	/	?
COCCNC(=O)C[C@@H]1C[C@H]2c3cc(NC(=O)Nc4ccc(C(F)(F)F)cc4)ccc3O[C@H]2[C@H](CO)O1	/	/	4.8	-10.3	/	91.1*
O=C(COC(=O)c1ccccc1Br)NCC1CCCCC1	-66.7	/	-2.2	-81.7	-35.3	8.8
C[C@H]1CCCCO[C@@H](CN(C)Cc2ccccc2)[C@@H](C)CN([C@@H](C)CO)C(=O)c2cc(NC(=O)Nc3ccccc3)ccc2O1	/	/	13.1	24.9	/	37.6
Cc1cc(C)nc(NC(=O)/C=C/c2ccccc2Cl)n1	-41.8	3.7	/	/	-25.0	/
Cc1cc(C)c(C(=O)/C=C/c2cccc3ccccc23)c(=O)[nH]1	53.7*	58.5*	21.1	67.3*	94.8*	99.1*
O=C(Nc1cccc(S(=O)(=O)NCc2ccco2)c1)c1cc(-c2ccc(F)cc2)nc2ccccc12	11.0	-4.9	-8.0	9.4	-0.2	9.8
SMILES	TROY NFkB inh	EBV LMP1 NFkB	EWS-Fli block	LGR2 inh	TWEAK-Fn14 inh	PAX8 inh HTS
COc1ccc(N/N=C(\C#N)C(=N)SCc2ccccc2)cc1	52.3*	35.3	-9.4	66.6*	77.3*	9.7
COc1ccc(C(NC(C)=O)c2ccc3cccnc3c2O)c(OC)c1 (stereo not given)	7.7	58.6*	/	/	3.1	/
COc1ccc(S(=O)(=O)N(CCCN2CCCC2=O)Cc2cc3cc(C)c(C)cc3[nH]c2=O)cc1	14.3	-3.8	/	/	94.3*	/
COCC(=O)N1C[C@H](C)[C@H](OC)CN(C)C(=O)c2cc(NS(C)(=O)=O)ccc2OC[C@@H]1C	/	/	-3.9	2.1	/	-3.4
CCc1ccc2oc(-c3cc(N)ccc3Cl)nc2c1	57.3*	-46.8	/	/	83.3*	18.4
Cc1ccc(S(=O)(=O)NCc2ccc(C(=O)N3CCN(c4ccc([N+](=O)[O-])cc4)CC3)cc2)cc1	38.2	19.8	20.7	25.4	50.3*	88.4*
Cc1ccc(N(C(=O)CNC(=O)c2ccco2)C(C(=O)NCC2CCCO2)c2ccccc2)cc1 (stereo not given)	-4.8	0.7	/	/	9.7	/
Cc1noc(C)c1NC(=O)N(C)C[C@@H]1Oc2cc(C#CCC3CCCC3)ccc2S(=O)(=O)N([C@H](C)CO)C[C@@H]1C	/	/	1.9	0.1	/	27.0
CCOC(=O)C1=C(C)Nc2ccc(C)cc2S1	21.8	4.0	/	/	95.7*	-40.8
CC(C)(C)NC(=S)N1CCC(C(=O)c2ccc(F)cc2)CC1	13.1	3.5	18.3	-8.1	-12.4	-92.7
CNc1ccc(/C=C2\CSc3ccccc3C2=O)cc1[N+](=O)[O-]	62.2*	-8.4	-12.9	7.7	83.3*	3.9
CC(NC(=O)COC(=O)/C(=C/c1cccs1)c1cccs1)c1ccccc1 (stereo not given)	39.5	3.4	11.5	9.8	50.1*	23.4
CC(C)(C)c1ccc(C(=O)Nc2cnccn2)cc1	13.4	2.3	/	/	60.7*	/
CN(C)C(=O)c1cccc(-c2ccc3c(c2)[C@@H]2[C@@H](CCN2Cc2ccccc2F)[C@H](CO)N3)c1	/	/	8.4	-19.4	/	-1.4
CCS(=O)(=O)c1ncc(Cl)c(C(=O)Nc2ccc(S(=O)(=O)N(C)c3ccccc3)cc2)n1	88.2*	57.0*	/	9.1	99.6*	110.2*
COCC(=O)Nc1ccc2c(c1)OC[C@H](C)N(C(=O)c1ccccc1F)C[C@@H](C)[C@@H](OC)CN(C)C2=O	/	/	-1.9	9.6	/	/
COC(=O)N/N=C/c1ccc(-c2ccc(C)c(Cl)c2)o1	-13.7	-10.8	-41.1	-21.7	-31.1	-19.6
CO[C@@H]1CN(C)C(=O)c2cc(NS(=O)(=O)c3ccc(-c4ccccc4)cc3)ccc2OC[C@H](C)NC[C@@H]1C	/	/	7.1	-11.1	/	/
O=C(Nc1cccc([N+](=O)[O-])c1)c1ccc2ccccc2c1O	21.1	-10.0	-108.5	-66.5	52.7*	-63.8

Assay outcomes (PubChem BioAssay)
